PubChem BioAssay (NCATS)
Where “and” joins values, the source holds several entries; their conditions need not be identical. Equal values may be shown once. Records with an inconclusive call do not appear. Entries that show only a call come without a potency. Values without a mark were called inactive. Calls of active or inactive are those of the source. Calls follow the shape of the dose curve; as a rule, active = well fitted curve in the direction sought with a large enough effect; inconclusive = small, poorly fitted or top-dose-only effect, or another doubt; inactive = no such curve, though single readings can be large; an effect the other way counts as inactive or inconclusive.

Legend:
[1] = qHTS of pediatric cancer cell lines to identify multiple opportunities for drug repurposing: Primary screen for TC32 cells (AID 1347089); also: nearly all actives have a fitted effect of over 60% in size
How it was run: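 In the primary qHTS, MIPE compounds were tested at 11 concentrations (0.78 nM to 46 µM) and NPC compounds at 8 (0.59 nM to 46 µM) on TC32 cells for 48 h. CellTiter-Glo luminescence gave viability.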

[2] = qHTS of pediatric cancer cell lines to identify multiple opportunities for drug repurposing: Primary screen for DAOY cells (AID 1347090); also: series mostly up to about 46 µM; nearly all actives have a fitted effect of over 55% in size
How it was run: (§1)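 Cell viability, CellTiter-Glo luminescence; 500-1,000 cells/well, 8- or 11-point titration, 48 h compound exposure at 37 degrees C, 5% CO2. Controls: DMSO neutral, bortezomib 2.3 µM final as positive.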

[3] = qHTS of pediatric cancer cell lines to identify multiple opportunities for drug repurposing: Primary screen for SJ-GBM2 cells (AID 1347091); also: potency is read from the fitted curve at half-maximal effect
How it was run: as §1

[4] = qHTS of pediatric cancer cell lines to identify multiple opportunities for drug repurposing: Primary screen for SK-N-MC cells (AID 1347093); also: potency is read from the fitted curve at half-maximal effect; as to activity change, negative = cytotoxic: series mostly up to about 46 µM
How it was run: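 Metabolically active cells were quantified by ATP-dependent luminescence (CellTiter-Glo, 15 min at room temperature) following 48 h treatment. Cells had been plated at 500-1,000 per well and settled for 5 h beforehand.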

[5] = qHTS of pediatric cancer cell lines to identify multiple opportunities for drug repurposing: Primary screen for NB-EBc1 cells (AID 1347095); also: potency is read from the fitted curve at half-maximal effect
How it was run: (§2)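 Cells seeded at 500-1,000 cells/well in growth media, rested 5 hours at 37 degrees C, 5% CO2, then dosed; MIPE compounds at 11-point (from 0.78 nM) and NPC at 8-point (from 0.59 nM) final concentrations. Viability by CellTiter-Glo luminescence after 48 hours.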

[6] = qHTS of pediatric cancer cell lines to identify multiple opportunities for drug repurposing: Primary screen for Saos-2 cells (AID 1347097); also: nearly all actives have a fitted effect of over 40% in size; also: potency is read from the fitted curve at half-maximal effect
How it was run: as §2

[7] = qHTS of pediatric cancer cell lines to identify multiple opportunities for drug repurposing: Primary screen for SK-N-SH cells (AID 1347098); also: nearly all actives have a fitted effect of over 65% in size; also: potency is read from the fitted curve at half-maximal effect
How it was run: (§3)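 Cells (500-1,000/well) rested 5 h, then received compounds for 48 h; metabolically active cells were measured by CellTiter-Glo luminescence. Final concentrations spanned up to 46 µM (MIPE, 11-point) or 0.59 nM-46 µM (NPC, 8-point) in primary screens, 11-point in follow-ups.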

[8] = qHTS of pediatric cancer cell lines to identify multiple opportunities for drug repurposing: Primary screen for NB1643 cells (AID 1347099); also: nearly all actives have a fitted effect of over 50% in size; also: potency is read from the fitted curve at half-maximal effect
How it was run: as §2

[9] = qHTS of pediatric cancer cell lines to identify multiple opportunities for drug repurposing: Primary screen for Rh18 cells (AID 1347102); also: nearly all actives have a fitted effect of over 65% in size; also: potency is read from the fitted curve at half-maximal effect
How it was run: as §3

[10] = qHTS of pediatric cancer cell lines to identify multiple opportunities for drug repurposing: Primary screen for OHS-50 cells (AID 1347103); also: nearly all actives have a fitted effect of over 40% in size; also: potency is read from the fitted curve at half-maximal effect
How it was run: as §3

[11] = qHTS of pediatric cancer cell lines to identify multiple opportunities for drug repurposing: Primary screen for RD cells (AID 1347104); also: nearly all actives have a fitted effect of over 55% in size
How it was run: as §2

[12] = qHTS of pediatric cancer cell lines to identify multiple opportunities for drug repurposing: Primary screen for control Hh wild type fibroblast cells (AID 1347106);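 also: series mostly up to about 46 µM; a drop in luminescence marks cytotoxicity and a rise apparent proliferation; nearly all actives have a fitted effect of over 55% in size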
How it was run: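 Viability after 48 h compound treatment at 37C, 500-1,000 cells/well, read as ATP luminescence with CellTiter-Glo. Primary screens used 11-point (MIPE, 0.78 nM-46 µM) or 8-point (NPC, 0.59 nM-46 µM) final concentrations; follow-up screens used 11-point dilutions.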

[13] = qHTS of pediatric cancer cell lines to identify multiple opportunities for drug repurposing: Primary screen for Rh30 cells (AID 1347107); also: series mostly up to about 46 µM; nearly all actives have a fitted effect of over 75% in size
How it was run: as §3

[14] = qHTS of pediatric cancer cell lines to identify multiple opportunities for drug repurposing: Primary screen for Rh41 cells (AID 1347108);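 also: series mostly up to about 46 µM; luminescence drop marks cytotoxic hits; nearly all actives have a fitted effect of over 70% in size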
How it was run: as §2

[15] = qHTS of pediatric cancer cell lines to identify multiple opportunities for drug repurposing: Primary screen for A673 cells (AID 1347092); also: nearly all actives have a fitted effect of over 45% in size; also: potency is read from the fitted curve at half-maximal effect
How it was run: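 48 h compound exposure, A673, 500-1,000 cells/well, 37 degrees C/5% CO2. MIPE: 11-point, 0.78 nM-46 µM; NPC: 8-point, 0.59 nM-46 µM (final). Readout CellTiter-Glo luminescence after 15 min RT.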

[16] = qHTS of pediatric cancer cell lines to identify multiple opportunities for drug repurposing: Primary screen for BT-37 cells (AID 1347094); also: potency is read from the fitted curve at half-maximal effect; as to activity change, negative = cytotoxic: series mostly up to about 57 µM
How it was run: as §2

[17] = qHTS of pediatric cancer cell lines to identify multiple opportunities for drug repurposing: Primary screen for U-2 OS cells (AID 1347096); also: nearly all actives have a fitted effect of over 50% in size
How it was run: as §3

[18] = qHTS of pediatric cancer cell lines to identify multiple opportunities for drug repurposing: Primary screen for LAN-5 cells (AID 1347100); also: potency is read from the fitted curve at half-maximal effect
How it was run: as §3

[19] = qHTS of pediatric cancer cell lines to identify multiple opportunities for drug repurposing: Primary screen for BT-12 cells (AID 1347101); also: nearly all actives have a fitted effect of over 25% in size; also: potency is read from the fitted curve at half-maximal effect
How it was run: as §3

[20] = qHTS of pediatric cancer cell lines to identify multiple opportunities for drug repurposing: Primary screen for MG 63 (6-TG R) cells (AID 1347105); also: nearly all actives have a fitted effect of over 50% in size
How it was run: as §2

## CC(C)(C)CC(C)(C)c1ccc(O)cc1
[1]
  Potency: inactive
[2]
  Potency: inactive
[3]
  Potency: 21.7 µM (active)
[4]
  Potency: 27.3 µM (active)
[5]
  Potency: 30.6 µM (active)
[6]
  Potency: 30.6 µM (active) and 21.1 µM (active)
[7]
  Potency: 25 µM (active)
[8]
  Potency: inactive
[9]
  Potency: inactive
[10]
  Potency: 25.2 µM (active) and 15.5 µM (active)
[11]
  Potency: inactive
[12]
  Potency: inactive
[13]
  Potency: inactive
[14]
  Potency: inactive

## NCC(CC(=O)O)c1ccc(Cl)cc1 (centres undefined)
[1]
  activity change, negative = cytotoxic: 1.72% [at 0.594 µM]
[2]
  activity change, negative = cytotoxic: -6.69% [at 0.597 µM]
[3]
  activity change, negative = cytotoxic: -1.55% [at 0.597 µM]
[15]
  activity change, negative = cytotoxic: -10.9% [at 0.597 µM]
[16]
  activity change, negative = cytotoxic: -2.84% [at 0.745 µM]
[5]
  activity change, negative = cytotoxic: -3.28% [at 0.597 µM]
[17]
  activity change, negative = cytotoxic: -3.85% [at 0.597 µM]
[8]
  activity change, negative = cytotoxic: -5.29% [at 0.597 µM]
[18]
  activity change, negative = cytotoxic: -9.23% [at 0.597 µM]
[19]
  activity change, negative = cytotoxic: 1.13% [at 0.745 µM]
[9]
  activity change, negative = cytotoxic: -2.74% [at 0.597 µM]
[10]
  activity change, negative = cytotoxic: -11.1% [at 0.73 µM]
[11]
  activity change, negative = cytotoxic: 1.05% [at 0.597 µM]
[20]
  activity change, negative = cytotoxic: -15.2% [at 0.597 µM]
[12]
  activity change, negative = cytotoxic: 6.77% [at 0.597 µM]
[13]
  activity change, negative = cytotoxic: -0.257% [at 0.597 µM]
[14]
  activity change, negative = cytotoxic: 9.97% [at 0.597 µM]

## Clc1ccc(COC(Cn2ccnc2)c2ccc(Cl)cc2Cl)cc1 (centres undefined)
[1]
  Potency: inactive
[15]
  Potency: 23.5 µM (active)
[17]
  Potency: inactive
[8]
  Potency: 26.6 µM (active)
[19]
  Potency: 15.5 µM (active)
[9]
  Potency: inactive
[20]
  Potency: inactive
[12]
  Potency: inactive
[13]
  Potency: inactive

## O=C1CC[C@@]2(O)[C@H]3Cc4ccc(O)c5c4[C@@]2(CCN3CC2CC2)[C@H]1O5
[1]
  Potency: inactive
[2]
  Potency: inactive
[3]
  Potency: inactive
[15]
  Potency: inactive
[16]
  Potency: inactive
[5]
  Potency: inactive
[17]
  Potency: inactive
[6]
  Potency: inactive
[7]
  Potency: inactive
[18]
  Potency: inactive
[19]
  Potency: inactive
[9]
  Potency: inactive
[11]
  Potency: inactive
[20]
  Potency: inactive
[12]
  Potency: inactive
[13]
  Potency: inactive
[14]
  Potency: inactive

## Cn1cc(C2=C(c3cn(C4CCN(Cc5ccccn5)CC4)c4ccccc34)C(=O)NC2=O)c2ccccc21
[1]
  Potency: inactive
[2]
  Potency: inactive
[15]
  Potency: 3.72 µM (active)
[16]
  Potency: inactive
[17]
  Potency: inactive
[7]
  Potency: inactive
[8]
  Potency: inactive
[19]
  Potency: inactive
[9]
  Potency: inactive
[11]
  Potency: inactive
[12]
  Potency: inactive
[13]
  Potency: inactive
[14]
  Potency: inactive

## Cc1ncc(CNC(=O)N(CCCl)N=O)c(N)n1
[2]
  Potency: inactive
[3]
  Potency: inactive
[16]
  Potency: inactive
[5]
  Potency: inactive
[17]
  Potency: inactive
[6]
  Potency: inactive
[7]
  Potency: inactive
[8]
  Potency: inactive
[18]
  Potency: inactive
[19]
  Potency: inactive
[9]
  Potency: inactive
[11]
  Potency: inactive
[20]
  Potency: inactive
[12]
  Potency: inactive
[13]
  Potency: inactive
[14]
  Potency: inactive

## O=c1[nH]c2ccccc2n1C1CCN(CCCC(c2ccc(F)cc2)c2ccc(F)cc2)CC1
[1]
  Potency: inactive
[4]
  Potency: 16.8 µM (active)
[17]
  Potency: inactive
[7]
  Potency: 27.3 µM (active)
[19]
  Potency: 15.5 µM (active)
[12]
  Potency: inactive
[13]
  Potency: inactive

## N#CC(C#N)=Cc1ccc(O)c(O)c1
[2]
  Potency: inactive
[3]
  Potency: inactive
[4]
  Potency: 13.3 µM (active)
[17]
  Potency: inactive
[6]
  Potency: inactive
[7]
  Potency: inactive
[8]
  Potency: inactive
[9]
  Potency: inactive
[11]
  Potency: inactive
[20]
  Potency: inactive
[12]
  Potency: inactive
[13]
  Potency: inactive
[14]
  Potency: inactive

## CC[C@@H](CO)NC(=O)[C@@H]1C=C2c3cccc4c3c(cn4C)C[C@H]2N(C)C1
[1]
  Potency: inactive
[2]
  Potency: inactive
[3]
  Potency: inactive
[4]
  Potency: inactive
[16]
  Potency: inactive
[5]
  Potency: inactive
[17]
  Potency: inactive
[6]
  Potency: inactive
[7]
  Potency: inactive
[9]
  Potency: inactive
[11]
  Potency: inactive
[12]
  Potency: inactive
[13]
  Potency: inactive
[14]
  Potency: inactive

## Oc1cccc2cccnc12
[1]
  Potency: inactive
[3]
  Potency: inactive
[16]
  Potency: inactive
[9]
  Potency: inactive
[20]
  Potency: inactive
[13]
  Potency: inactive

## C[C@@H]1[C@@H](CC(C[C@H]2O[C@@H]3O[C@]4(C)CC[C@@H]5[C@H](C)CC[C@@H]([C@H]2C)[C@@]35OO4)C[S+](=O)([O-])c2ccc(COC(=O)N(C)C)cc2)O[C@@H]2O[C@]3(C)CC[C@H]4[C@H](C)CC[C@@H]1[C@@]24OO3 (some centres undefined)
[3]
  Potency: 0.469 µM (active)
[4]
  Potency: 0.372 µM (active)
[16]
  Potency: 0.485 µM (active)
[5]
  Potency: 0.418 µM (active)
[17]
  Potency: inactive
[6]
  Potency: 118 nM (active)
[8]
  Potency: 1.05 µM (active)
[18]
  Potency: 0.662 µM (active)
[19]
  Potency: 0.344 µM (active)
[9]
  Potency: 1.66 µM (active)
[12]
  Potency: inactive
[13]
  Potency: inactive

## C[C@]12C/C(=C/O)C(=O)C[C@@H]1CC[C@@H]1[C@@H]2CC[C@@]2(C)[C@H]1CC[C@]2(C)O
[1]
  Potency: inactive
[2]
  Potency: inactive
[4]
  Potency: 23.7 µM (active)
[17]
  Potency: inactive
[9]
  Potency: inactive
[11]
  Potency: inactive
[20]
  Potency: inactive
[12]
  Potency: inactive
[13]
  Potency: inactive
[14]
  Potency: inactive

## Oc1ccc(Cl)cc1Cc1ccccc1
[1]
  Potency: inactive
[2]
  Potency: inactive
[3]
  Potency: 12.3 µM (active)
[15]
  Potency: 49.1 µM (active)
[17]
  Potency: inactive
[6]
  Potency: 24.6 µM (active) and 23.7 µM (active)
[7]
  Potency: 35.8 µM (active) and 17.2 µM (active)
[8]
  Potency: inactive
[19]
  Potency: inactive
[9]
  Potency: inactive
[10]
  Potency: 25.6 µM (active)
[12]
  Potency: inactive
[13]
  Potency: inactive
[14]
  Potency: inactive

## COc1ccc(Cc2nccc3cc(OC)c(OC)cc23)cc1OC
[1]
  Potency: inactive
[17]
  Potency: inactive
[6]
  Potency: inactive
[7]
  Potency: inactive
[8]
  Potency: inactive
[9]
  Potency: inactive
[20]
  Potency: inactive
[12]
  Potency: inactive
[13]
  Potency: inactive

## O=c1oc2ccccc2c(O)c1C(CC(O)c1ccc(-c2ccc(Br)cc2)cc1)c1ccccc1 (centres undefined)
[1]
  Potency: inactive
[2]
  Potency: inactive
[3]
  Potency: inactive
[15]
  Potency: inactive
[16]
  Potency: inactive
[5]
  Potency: inactive
[17]
  Potency: inactive
[6]
  Potency: inactive
[7]
  Potency: inactive
[8]
  Potency: inactive
[18]
  Potency: inactive
[19]
  Potency: inactive
[9]
  Potency: inactive
[11]
  Potency: inactive
[20]
  Potency: inactive
[12]
  Potency: inactive
[13]
  Potency: inactive
[14]
  Potency: inactive
